SW480 rereplic: DNA re-replication induction in SW480 cells | AID 624297 | Potency, µM (titrated, usually from 46.1 µM), without a hit: at the highest dose re-replication activation, usual class: activators | SW480 DNA re-replication, Hoechst DNA content imaging, 48 h | 1.8% of 340,000 active; further: % of control where 0% means no effect; nearly all actives have a fitted effect of over 55% in size
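Hoechst fluorescence of nuclei (405 nm excitation, 500-530 nm emission) measured by plate-scanning imager after 48 hr compound exposure at 37 C; re-replication scored as increased number of nuclei with elevated intensity.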
MCF10A rereplic: DNA re-replication induction in MCF 10a cells. MCF 10A DNA re-replication, Hoechst nuclear intensity, 48 h. Potency, µM (highest dose often 46.1 µM), without a hit: at the top dose activity, positive = re-replication, hits mostly activators. 2.9% of 350,000 active. AID 624296; further: % of control where 0% means no effect; nearly all actives have a fitted effect of over 50% in size
KB-V1 cytotox: kills drug-selected multidrug resistant KB-V1 cells; AID 1347076; 3.4% of 400,000 active; Potency, µM (highest dose often 46.1 µM), actives largely listed as cytotoxic; KB-V1 MDR cells viability, CellTiter-Glo, 72 h; further: on the % scale 0 is the no-effect control and ±100 the full control effect; nearly all actives have a fitted effect of over 60% in size
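Cytotoxicity via CellTiter-Glo luminescence after 72 h compound exposure at 37 degrees C. Cells: drug-selected KB-V1 line, DMEM phenol-red free plus 10% FBS. Compounds tested at multiple concentrations; normalized data fitted to concentration-effect curves.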
ELG1 repair inh: ELG1-dependent DNA repair inhibition; AID 504467; HEK293T ELG1-luciferase reporter, luminescence, 16 h; DNA damage induced by 5-fluorouridine; 2.3% of 330,000 active; Potency, µM (top dose mostly 46.1 µM), inactives show at the top dose activity change, negative = inhibition, usual class: inhibitors; further: on the % scale 0 is the no-effect control and ±100 the full control effect; nearly all actives have a fitted effect of over 55% in size
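Overnight (16 hr) co-exposure of 2,000 cells/well to 5-fluorouridine and compound at 37 °C preceded detection. Luciferase was quantified via ONE-Glo luminescence; loss of signal denotes inhibition.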
KB-3-1 tox: KB-3-1 parental cell cytotoxicity; Potency, µM (doses to about 46.1 µM), actives largely listed as cytotoxic; 1.4% of 400,000 active; KB-3-1 viability, CellTiter-Glo ATP luminescence, 72 h; further: on the % scale 0 is the no-effect control and ±100 the full control effect; nearly all actives have a fitted effect of over 60% in size
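Using CellTiter-Glo luminescence, growth of non-resistant KB-3-1 adenocarcinoma cells is assessed 72 h after pin-tool compound addition at 37 °C. Normalized responses across the concentration series yield fitted curves.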
* = called active by the depositor; [ ] = another dose, or the depositor's remark. Hits are enriched below; roughly 8.1% of the tested compounds scored in any of these assays. The call rests on the fitted dose curve; in most records, active means well fitted curve in the direction sought with a large enough effect; inconclusive means small, poorly fitted or top-dose-only effect, or another doubt; inactive means no such curve, though single readings can be large; an effect the other way counts as inactive or inconclusive. Potency means the concentration at half of the fitted maximal effect.

Screening O=C(N/N=C/c1ccc2c(c1)OCO2)c1cc(-c2ccccc2Cl)nc2ccccc12 returned SW480 rereplic 20%, MCF10A rereplic inconclusive, KB-V1 cytotox inactive, ELG1 repair inh inconclusive and KB-3-1 tox inactive.
COc1ccccc1NC(=O)c1ccccc1-c1nc(-c2ccccc2OC)no1 was read as SW480 rereplic 24%, MCF10A rereplic -2%, KB-V1 cytotox inactive, ELG1 repair inh inconclusive and KB-3-1 tox inactive.
Screening O=C(Nc1c(C(=O)Nc2ccc3c(c2)OCCO3)cnn1-c1ccccc1Cl)c1ccco1 returned SW480 rereplic 0%, MCF10A rereplic 1%, KB-V1 cytotox inactive, ELG1 repair inh inconclusive and KB-3-1 tox inactive.
COc1ccc(C(=O)Nc2ccc(N3CCN(C(=O)c4cccs4)CC3)cc2)cc1Br was read as SW480 rereplic inconclusive, MCF10A rereplic 18µM*, KB-V1 cytotox inactive, ELG1 repair inh 13µM* and KB-3-1 tox inactive.
`Cc1ccc(C(=O)OC(C)C(=O)NC2CCCCC2C)s1` (centres undefined) gave SW480 rereplic -5%, MCF10A rereplic 6%, KB-V1 cytotox 21µM*, ELG1 repair inh -1% and KB-3-1 tox inactive.
Screening Cc1cccc(Cn2nnc3c2C(=O)c2ccccc2C3=O)c1 returned SW480 rereplic inconclusive, MCF10A rereplic 14%, KB-V1 cytotox 6.3µM*, ELG1 repair inh inconclusive and KB-3-1 tox inconclusive.
Cc1c(NS(=O)(=O)c2ccc(Br)cc2)c(=O)n(-c2ccccc2)n1C was read as SW480 rereplic -6%, MCF10A rereplic -3%, KB-V1 cytotox inactive, ELG1 repair inh -4% and KB-3-1 tox inactive.
O=C1OC[C@H]2CCCN2C(=O)[C@@H](CC(=O)N(CCO)Cc2ccccc2)C/C=C\C[C@@H]1Cc1ccc(F)cc1 was read as SW480 rereplic 4%, MCF10A rereplic inconclusive, KB-V1 cytotox inactive, ELG1 repair inh inconclusive and KB-3-1 tox inactive.
Screening Cn1cnc([N+](=O)[O-])c1Sc1ccc(Br)cc1 returned SW480 rereplic inconclusive, MCF10A rereplic 6.5µM*, KB-V1 cytotox inactive, ELG1 repair inh 5% and KB-3-1 tox inactive.
Screening COC(=O)[C@@]12C[C@@H](CC(=O)NCC3CCCCC3)C(=O)N(Cc3cccc4ccccc34)C1=CCC(C)(C)C2 returned KB-V1 cytotox 21µM* and KB-3-1 tox inconclusive.
Cc1cc(C)c(S(=O)(=O)/N=C2/C=C(Sc3ncn[nH]3)C(=O)c3ccccc32)cc1C was read as SW480 rereplic 2.6µM*, MCF10A rereplic 2.3µM*, KB-V1 cytotox inconclusive, ELG1 repair inh 21µM* and KB-3-1 tox inconclusive.
Cn1c(N2CCCCC2)nc2c1c(=O)[nH]c(=O)n2C was read as SW480 rereplic -11%, MCF10A rereplic 1%, KB-V1 cytotox inactive, ELG1 repair inh 2% and KB-3-1 tox inactive.
For CN1C(c2ccc(F)cc2)=CS/C1=C(\C#N)c1nnc2n1-c1ccccc1SC2 the results were SW480 rereplic -4%, MCF10A rereplic 12µM*, KB-V1 cytotox inactive, ELG1 repair inh inconclusive and KB-3-1 tox inactive.
`O=C(Nc1ccc(Cc2ccncc2)cc1)c1ccc(S(=O)(=O)N2CCOCC2)cc1` gave SW480 rereplic -7%, MCF10A rereplic -1%, KB-V1 cytotox inconclusive, ELG1 repair inh 13µM* and KB-3-1 tox inactive.
`NC(=O)c1ccccc1OCc1nnc(-c2ccccc2Br)o1` gave SW480 rereplic 1%, MCF10A rereplic 4%, KB-V1 cytotox 18µM*, ELG1 repair inh 0% and KB-3-1 tox inactive.
Screening CN(C)S(=O)(=O)c1cccc(COc2ccccc2C(=O)Nc2ccccc2)c1 returned SW480 rereplic -3%, MCF10A rereplic inconclusive, KB-V1 cytotox inactive, ELG1 repair inh inconclusive and KB-3-1 tox inactive.
Cc1cccc(-c2cc3nc4c(c(N5CCCC(O)C5)n3n2)CCC4)c1 (centres undefined) was read as SW480 rereplic 7%, MCF10A rereplic 4%, KB-V1 cytotox inconclusive, ELG1 repair inh 16µM* and KB-3-1 tox inactive.
Screening COC(=O)c1ccc(C(=O)N2CCCC(CNC(=O)c3ccccc3Cl)C2)cc1 (centres undefined) returned SW480 rereplic -8%, MCF10A rereplic -3%, KB-V1 cytotox inactive, ELG1 repair inh 24% and KB-3-1 tox inactive.
For Cc1nc(SCC(=O)NCCc2ccccc2)c2oc3ccccc3c2n1 the results were SW480 rereplic 6%, MCF10A rereplic 3%, KB-V1 cytotox inactive, ELG1 repair inh 1% and KB-3-1 tox inactive.
For CCCCCCCC(=O)NNC(=O)c1c(O)c2ccccc2n(CC)c1=O the results were SW480 rereplic inconclusive, MCF10A rereplic inconclusive, KB-V1 cytotox 18µM*, ELG1 repair inh -9% and KB-3-1 tox inconclusive.
For CCn1ncc(C2=NOC(C(=O)Nc3ccc(C)cc3)C2)c1C (centres undefined) the results were SW480 rereplic 6%, MCF10A rereplic 8%, KB-V1 cytotox inactive, ELG1 repair inh -16% and KB-3-1 tox inactive.
COc1cc(OC)c(CN2CCN(c3ccc(F)cc3)CC2)cc1Br was read as SW480 rereplic 14%, MCF10A rereplic 3%, KB-V1 cytotox 16µM*, ELG1 repair inh -2% and KB-3-1 tox inactive.
CC1=C(C(=O)Nc2ccc(C)cc2C)C(c2ccc([N+](=O)[O-])cc2)n2ncnc2N1 (centres undefined) was read as SW480 rereplic -5%, MCF10A rereplic -1%, KB-V1 cytotox inactive, ELG1 repair inh 0% and KB-3-1 tox inactive.
Screening CC1(C(=O)N2CCC(CO)(Cc3cccc(C(F)(F)F)c3)CC2)CC1 returned SW480 rereplic -2%, MCF10A rereplic 2%, KB-V1 cytotox inactive, ELG1 repair inh -14% and KB-3-1 tox inactive.
O=C(NC(=S)Nc1ccccc1[N+](=O)[O-])c1ccccc1Cl was read as SW480 rereplic -35%, MCF10A rereplic -4%, KB-V1 cytotox inconclusive, ELG1 repair inh inconclusive and KB-3-1 tox 13µM*.
Screening COc1ccc(C(=O)CSc2[nH]c(=O)cc(C(F)(F)F)c2C#N)cc1 returned SW480 rereplic inconclusive, MCF10A rereplic 18µM*, KB-V1 cytotox inactive, ELG1 repair inh 20% and KB-3-1 tox inconclusive.
For O=C(O)c1ccc(NC2=Nc3cccc4cccc2c34)cc1 the results were SW480 rereplic inconclusive, MCF10A rereplic -2%, KB-V1 cytotox 15µM*, ELG1 repair inh inconclusive and KB-3-1 tox inconclusive.
For O=C(Cc1ccc(S(=O)(=O)N2CCOCC2)s1)Nc1cc(C(F)(F)F)ccc1N1CCCC1 the results were SW480 rereplic inconclusive, MCF10A rereplic 3%, KB-V1 cytotox inactive, ELG1 repair inh inconclusive and KB-3-1 tox inactive.
